Only a selection was taken, and hits are over-represented in it overall.
NS1 inh: qHTS Assay for Inhibitors of Influenza NS1 Protein Function. Potency, µM (series often up to 46.1 µM), inactives show at the top dose activity, positive = more growth. 270,000 compounds, 0.4% hits; calls by dose curve; further: potency means the concentration at half of the fitted maximal effect; actives are rising curves; nearly all actives have a fitted effect of over 50% in size
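OD600 was taken as the measure of yeast growth restored by compound in an NS1-expressing S. cerevisiae strain. Cells had been washed out of glucose medium and diluted 1:100 into galactose -URA medium, pH 6.0.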
AmpC inh no detg: qHTS Inhibitors of AmpC Beta-Lactamase (assay without detergent). AmpC nitrocefin hydrolysis, absorbance 480 nm, 0.0001% Triton. Potency, µM (titrated, usually from 57.1 µM), inactives show at the top dose activity change, negative = inhibition, hits mostly inhibitors. 330,000 compounds, 0.52% hits;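 further: potency means the concentration at half of the fitted maximal effect; plate controls were no compound for no effect and no enzyme for full effect; nearly all actives have a fitted effect of over 20% in size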
Target sequence (P00811 whole entry, looked up): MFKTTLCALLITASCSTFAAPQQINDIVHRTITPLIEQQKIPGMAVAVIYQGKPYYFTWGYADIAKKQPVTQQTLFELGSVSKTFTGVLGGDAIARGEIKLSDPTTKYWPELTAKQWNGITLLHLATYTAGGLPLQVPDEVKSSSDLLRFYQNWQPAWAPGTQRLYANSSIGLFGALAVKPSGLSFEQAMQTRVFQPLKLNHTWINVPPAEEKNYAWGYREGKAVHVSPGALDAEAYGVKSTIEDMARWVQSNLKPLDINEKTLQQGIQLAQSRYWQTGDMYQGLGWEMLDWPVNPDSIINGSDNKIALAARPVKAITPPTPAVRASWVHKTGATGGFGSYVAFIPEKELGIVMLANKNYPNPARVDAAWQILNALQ
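AmpC (5.3 nM in the dispensed reagent) in 20 mM phosphate pH 7.0 with 0.01% (detergent screen) or 0.0001% Triton X-100 was preincubated with compounds for 15 min at room temperature. Nitrocefin was then added from an 800 uM solution, and hydrolysis was followed at 480 nm.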
AmpC inh detg: qHTS Inhibitors of AmpC Beta-Lactamase (assay with detergent); Potency, µM (top dose mostly 114 µM), inactives show at the top dose activity change, negative = inhibition, actives largely listed as inhibitors; AID 485294, 2010; 370,000 compounds, 0.041% hits; AmpC hydrolysis of nitrocefin, absorbance 480 nm, 0.01% Triton;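 further: potency means the concentration at half of the fitted maximal effect; 0% = no-compound wells and -100% = no-enzyme wells; nearly all actives have a fitted effect of over 25% in size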
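AmpC (5.3 nM in the dispensed reagent) in 20 mM phosphate pH 7.0 with 0.01% (detergent screen) or 0.0001% Triton X-100 was preincubated with compounds for 15 min at room temperature. Nitrocefin was then added from an 800 uM solution, and hydrolysis was followed at 480 nm.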
CHX counter-1: Cycloheximide Counterscreen for Small Molecule Inhibitors of Shiga Toxin; 300,000 compounds, 12% hits; max response, %; cell reporter, cycloheximide protein synthesis inhibition counterscreen; in the data active means max response mostly above about 13%, no sharp cut-off; inactive means mostly below about 14%; further: read at 38.3 µM for the half of the compounds with a filed dose; 0% is about no effect
Shiga inhibitor: A qHTS for Small Molecule Inhibitors of Shiga Toxin; inhibition, % at 38.7 µM; Vero cells, Shiga toxin protein synthesis inhibition reporter; 290,000 compounds, 9.2% hits; AID 2315, 2010; in the data active means inhibition mostly above about 28%, no sharp cut-off; inactive means mostly below about 43%; further: 0% is about no effect
CHX counter-2: Cycloheximide Counterscreen for Small Molecule Inhibitors of Shiga Toxin (Confirmatory) | Potency, µM (top dose mostly 38.3 µM), without a hit: at the top dose activity (activation), hits mostly activators | AID 2318, 2010 | shares compounds with Shiga inhibitor | 510 compounds, 3% hits | Cycloheximide counterscreen, protein synthesis reporter, Shiga toxin assay; calls by dose curve; further: potency means the concentration at half of the fitted maximal effect; 0% is about no effect
* marks the source's active call; other numbers are inactive results; ? = inconclusive; . = no result given; + = active, no number; ! = a repeat was not active; [ ] = another dose, or the depositor's remark. Unless noted, the call rests on the fitted dose curve; in most records, active means well fitted curve in the direction sought with a large enough effect; inconclusive means small, poorly fitted or top-dose-only effect, or another doubt; inactive means no such curve, though single readings can be large; an effect the other way counts as inactive or inconclusive.

SMILES	NS1 inh	AmpC inh no detg	AmpC inh detg	CHX counter-1	Shiga inhibitor	CHX counter-2
N#Cc1ccc(N=c2ssnc2Cl)cc1	-109%	-19%	?	2	28*	0%
CCc1ccc(NC(=O)C(=O)NCCN2CCN(C(=O)c3ccco3)CC2)cc1	-2%	38%	-2%	7	-4	.
CC(=O)c1cccc(NC(=O)c2ccc(NC(=O)CCS(=O)(=O)c3cccs3)cc2)c1	9%	-56%	-5%	-6	33*	2%
CC(C)(C)C(=O)Nc1ccc(NC(=O)C(C)(C)C)cc1	7%	1%	-4%	4	17	.
COc1ccc(Cl)cc1Nc1cc(C)nc2nc(-c3ccccc3C)nn12	.	.	24%	.	.	.
Cc1sc(NC(=O)CCCC(=O)O)c(C(N)=O)c1-c1ccccc1	.	-14%	5%	9	74*	?
CC(=O)N/C(=C\c1ccccc1)C(=O)Nc1ccccc1C	3%	-21%	6%	8	52*	2%
O=C(c1cn(Cc2ccccc2)nc1-c1ccccc1)N1CCN(c2ccccn2)CC1	.	44%	5%	.	.	.
COc1ccc(C(=O)/C=C/c2cc(OC)c(O)c(OC)c2)c(F)c1	-19%	-38%	13%	6	9	.
Cc1cccc(C(=O)NNC(=O)c2ccccc2)c1	2%	-12%	-10%	8	+	?
CCCCOC(=O)c1ccc(N=Nc2c(C)c(C#N)c(O)[nH]c2=O)cc1	0%	-36%	5%	8	47*	?
CNC(=O)c1cc2cc(OC)ccc2oc1=O	0%	-20%	?	-2	-8	.
N/C(Cc1ccc([N+](=O)[O-])cc1)=N\OC(=O)COc1ccccc1Cl	-8%	-51%	-5%	2	14	.
O=C(NCC1CCCO1)Nc1ccc2c(c1)OCO2 (stereo unspecified)	5%	-28%	4%	7	43*	?
Cc1sc(NC(=O)C2CCCC2)c(C#N)c1C	-2%	-41%	-6%	1	19*	1%
CN1CC(c2ccccn2)C2(SC(=S)N(Cc3ccccc3)C2=O)C12C(=O)Nc1ccccc12 (stereo unspecified)	?	-32%	-9%	1	71*	-5%
COc1cccc(CC2(CO)CCCN(Cc3ccc(OC)c(C)c3OC)C2)c1 (stereo unspecified)	-2%	38%	-10%	-4	.	.
Cc1ccc2nc(SCC(=O)Nc3nonc3N)[nH]c2c1	0%	-22%	1%	5	40	.
CC(C)(N)C(=O)N[C@@H](Cc1cnc[nH]1)C(=O)N[C@H](Cc1ccc2ccccc2c1)C(=O)N[C@H](Cc1ccccc1)C(=O)N[C@@H](CCCCN)C(N)=O	.	.	.	10	3	.
CCCn1c(C)cc(/C=C(\C#N)C(=O)OCC(=O)Nc2ccc(OC)c(Cl)c2)c1C	1%	-42%	-5%	12	61*	4%
CCOc1ccc2cc(C3CC(c4ccco4)=NN3S(C)(=O)=O)c(=O)[nH]c2c1 (stereo unspecified)	4%	5%	0%	9	21	.
NNC(=O)c1ccc(NS(=O)(=O)c2ccc(Br)cc2)cc1	7%	?	9%	2	28*	4%
Cc1noc(C)c1S(=O)(=O)Nc1cccc(CO)c1	2%	-9%	-3%	0	45*	-1%
CC1=C(C(=O)Nc2ccc(Cl)cc2)C(c2cccs2)n2nc(SCc3cccc(C)c3)nc2N1 (stereo unspecified)	.	.	10%	.	.	.
O=C(COc1ccc(F)cc1)N1CCCCCCC1	-3%	-6%	-4%	-2	15	.
SMILES	NS1 inh	AmpC inh no detg	AmpC inh detg	CHX counter-1	Shiga inhibitor	CHX counter-2
C=CCc1cc(C)ccc1OCC(O)CN1CCN(c2ccccc2)CC1 (stereo unspecified)	-16%	45%	-6%	-2	33*	0%
COc1cccc(Nc2nc(NCCO)c3ccccc3n2)c1	-6%	2%	1%	10	50*	1%
Cc1ccc(Cn2cc(S(=O)(=O)c3cccc(C)c3)c(=O)c3cc(F)c(N4CCOCC4)cc32)cc1	.	.	1%	.	.	.
CC(=O)N1CCc2cc(S(=O)(=O)NC(CC(C)C)C(=O)Nc3ccc4c(c3)OCCO4)ccc21 (stereo unspecified)	0%	10%	1%	7	79*	1%
COc1ccc(OC)c(/C=N/c2c(-c3ccc(O)c(OC)c3)nc3ccccn23)c1	.	-34%	1%	14	30	.
CCOc1ccccc1NC(=O)CCS(=O)(=O)c1cccs1	4%	-17%	?	-3	126*	-2%
Cc1cccc(NC(=O)C2CCCC2)c1	-6%	0%	?	-3	36*	3%
Cc1ccc(NC(=S)c2nc3ccccc3s2)cc1	-8%	-22%	-4%	20	73*	0.71µM*
COc1ccc(C2=NOC(C(=O)NC(C)C)C2)cc1 (stereo unspecified)	1%	-16%	-3%	2	26*	1%
Cc1ccc(C)c(NC(=O)CCCN2C(=O)C(c3ccccc3)Oc3cccnc32)c1 (stereo unspecified)	.	.	18%	.	.	.
CCCCCC(=O)Nc1ccc(C2C(=O)c3ccccc3C2=O)cc1	9%	-53%	-3%	-1	-3	.
CCOc1cc(S(=O)(=O)N2CCN(Cc3ccccc3)CC2)ccc1Br	-95%	.	-5%	7	136*	0%
O=C(c1ccco1)N1CCN(CCCCOc2cccc3ccccc23)CC1	-20%	299%	?	7	37*	0%
CCCCOc1cccc(C(=O)N(Cc2ccc(N(C)C)cc2)C2CCS(=O)(=O)C2)c1 (stereo unspecified)	.	.	-4%	.	.	.
CCCCc1ccc(NS(=O)(=O)N(C)C)cc1	-77%	-14%	-5%	2	72*	3%
COc1cccc(C2C(=O)c3ccccc3C2=O)c1	6%	-35%	-2%	-2	32	.
CCCNC(=O)c1[nH]c(C)c(C(C)=O)c1C	-6%	2%	6%	6	4	.
CS(=O)(=O)N(Cc1ccc(Cl)cc1)c1ccc(C(=O)NCCC2=CCCCC2)cc1	5%	14%	-11%	-2	-8	.
Cc1ccc(N2CCN(/N=C/C(Cl)=C/c3ccccc3)CC2)cc1	.	-20%	?	12	32	.
NC(=O)Cc1ccc(C(=O)c2ccccc2F)s1	.	-14%	6%	15	38*	0%
CC(=O)NC12CC3CC(C1)CC(C(=O)N(C)Cc1cccc(Cl)c1Cl)(C3)C2	18%	-26%	1%	-7	-14	.
COC(=O)c1ccc(COc2ccc(C3C4=C(CCCC4=O)Nc4onc(C)c43)cc2)cc1 (stereo unspecified)	-8%	4%	-14%	7	47*	?
Cc1cc(C)n(-c2ccc(C(=O)OCC(=O)NC(c3ccccc3)c3ccccc3)cc2)n1	-7%	-33%	5%	-1	-16	.
